{
  "source": "the supplement of paper PMC6555819",
  "data": [
    {"test_system": "VDR:RXRa (NR concentration 270 nM, RXRa partner concentration 90 nM)", "assay": "PBM binding z-score (relative to random genomic background probes); higher = stronger binding; sequences stand for … in GC…GCGATTGACAGCGTAGAATGAAGG", "description": "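Protein-binding microarray (Agilent 4x180K custom design, double-stranded 60-nt probes: 5' GC cap, 34-nt variable region, 24-nt constant primer region; full probe sequence given). Purified or IVT nuclear receptor:RXRα heterodimers (3:1 NR:RXRα, mostly 270:90 nM) or homodimers were incubated for 1 h in PBS with 2% milk and no ligand, then detected with Alexa488 antibodies. Fluorescence from o1-orientation probes (~5 replicates averaged) was converted to z-scores against 500 random hg19 background probes. Variable regions are seed direct-repeat (DR0–DR5) sites, all their single-nucleotide variants and half-site ablations.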", "values": [
      {"sequence": "CGAACTAGGTCAAGAGGTCAAAGTCCGCTTCCCG", "PBM binding z-score": 6.13},
      {"sequence": "GCTAGTTGGGCAGTAAAAGGTCACACACCGGTCG", "PBM binding z-score": 3.62},
      {"sequence": "CCAGACATGTGAGAAGGTAACTCAGCCTCGATTA", "PBM binding z-score": -0.439},
      {"sequence": "CGTCCAAGGTCAATGCTAGGTCAGCGAAAGCATT", "PBM binding z-score": 4.93},
      {"sequence": "TATCGGAGGACACGAAAGGTCAGAGCTCGACATC", "PBM binding z-score": 3.49},
      {"sequence": "TCAGACAGGTTAAGGTAACTCAGGTACGCAGTCG", "PBM binding z-score": 1.53},
      {"sequence": "CCAGACAGGTGAAAGGTAACTCAGTCTGGTACGC", "PBM binding z-score": 0.989},
      {"sequence": "TTACCAAGGTGAGCTGAGGTCGTTGAGCCAACTC", "PBM binding z-score": 4.29},
      {"sequence": "CCTAGCAGGCCATGGTCACTCAAGCATTTCGCTT", "PBM binding z-score": -0.485},
      {"sequence": "ACTCGGAGGACAAAGGTCGGAGCTACGCCAGTGA", "PBM binding z-score": 0.947},
      {"sequence": "CCTAGCAGGCCAATCTGGGTCACTCGAGGCTTGA", "PBM binding z-score": 0.491},
      {"sequence": "ACTATTACTTGACTTAGGGCAACCGATACGACGC", "PBM binding z-score": 0.428},
      {"sequence": "TCTTGTAGATCAATCAGGTTAAGAAAGCCTGAGT", "PBM binding z-score": 1},
      {"sequence": "ATATGTAGGTTAACGGTCATTCAGGTTGGTTCGC", "PBM binding z-score": 2.32},
      {"sequence": "TCATATAGGTAACTGCTAGGTGAAAGTCCGATCT", "PBM binding z-score": 0.632},
      {"sequence": "CGAACTAGGTCAAGGACATTGAATCTCCGCACGC", "PBM binding z-score": 1.73},
      {"sequence": "ATCTGTAGGTTAGCTGGGGTCATTCAGACTAGGC", "PBM binding z-score": 6.14},
      {"sequence": "AGAATGAGGTTATAGGTAGATCAGGGAAGAAAGT", "PBM binding z-score": 1.44},
      {"sequence": "TTACCAAGGTGAAGGTCGTTTATCCCTCTGTAGA", "PBM binding z-score": 1.66},
      {"sequence": "TCGAGTAGGTTACCAATGGGGCATACAGCTTTCT", "PBM binding z-score": 0.221},
      {"sequence": "TCTAGTTGGTCACGGAGGTCACATACGACGGGTA", "PBM binding z-score": 5.92},
      {"sequence": "GAAACAGGGTCAAGGCCAGAGTACGCGTATTGAT", "PBM binding z-score": 4.6},
      {"sequence": "ACTAGCAGGCCACGTTTGGGTCACTCAAACAAAG", "PBM binding z-score": 0.312},
      {"sequence": "GCTAACGGGTCAAAGGTTATAGCATGAATAGAAT", "PBM binding z-score": 4.9},
      {"sequence": "TCTTCTAGATCAAGCAGGTTAAGAAAGCCTGAGT", "PBM binding z-score": 0.623},
      {"sequence": "TCTCGGAGGATACGAAAGGTCAGAGCTCGACATC", "PBM binding z-score": 2.6},
      {"sequence": "CCTTACGGGTCACGAGGTTATAGCGCGACGAGCG", "PBM binding z-score": 4.99},
      {"sequence": "CGACCTAGGTCATTGACAGGACAGTGAATAGTAA", "PBM binding z-score": 2.97},
      {"sequence": "TTGAGTAGGTTAGGGGCATTCAGAATGGCGTCGA", "PBM binding z-score": 0.889},
      {"sequence": "TAGCCTATGTCATTCAGGGGCCAGTATAGAAAGC", "PBM binding z-score": -0.286},
      {"sequence": "GCTTGCAGGCCATTTGGGTCACTCAATGACGGGC", "PBM binding z-score": 1.08},
      {"sequence": "CGAGACAGGTGAGAAGGTAACTCAGCCTCGATTA", "PBM binding z-score": -0.375},
      {"sequence": "ACTGACGGGTCAACGAGGTTATAGCACGCGTATA", "PBM binding z-score": 7.41},
      {"sequence": "CCTATTACTTGACCATAAGGGCAACCGAAGCTCG", "PBM binding z-score": 0.976},
      {"sequence": "CCTTACGGGTCAAAGTTATAGCACGGGTGGTACG", "PBM binding z-score": 3.54},
      {"sequence": "TCGAGTAGGTTATTCGGGGCATTCAGCCAACATA", "PBM binding z-score": 4.03},
      {"sequence": "CCTGCTAGGTCATGCTCAGCTAATCTACAGTATG", "PBM binding z-score": 1.33},
      {"sequence": "ATCTCTAGGTAACAAGTTCACTGAAAGAGAGGAC", "PBM binding z-score": 3.26},
      {"sequence": "CAAACTAGGTCGAGAGGTCAAAGTCCGCTTCCCG", "PBM binding z-score": 5.01},
      {"sequence": "GCTCGGAGGCCAAGGTCAGAGCTTTGTCCGTAGA", "PBM binding z-score": 1.16}
    ]}
  ]
}
